Laboratory results reported in PubChem BioAssay (Tox21).
Inconclusive results are not listed. Calls of active or inactive are those of the source. Unless noted, the call rests on the fitted dose curve; in most records, active means well fitted curve in the direction sought with a large enough effect in the repeat runs; inconclusive means weak or mixed curves; inactive means no such curve, though single readings can be large; an effect the other way counts as inactive or inconclusive.

Assays:
[1] = qHTS assay to identify small molecule antagonists of the retinoid acid receptor (RAR) signaling pathway - cell viability counter screen (AID 1159551); further: nearly all actives have a fitted effect of over 35% in size; further: potency means the concentration at half of the fitted maximal effect
Method in brief: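 C3RL4 RARE-luciferase cells, 1,000/well, incubated overnight, then dosed with compound plus 1 uM retinol (final). After 6 hr at 37 C, viability read by CellTiter-Glo ATP luminescence following 30 min at room temperature.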

[2] = qHTS assay to identify small molecule antagonists of the retinoic acid receptor (RAR) signaling pathway (AID 1159552; further: nearly all actives have a fitted effect of over 50% in size; further: potency means the concentration at half of the fitted maximal effect)
Method in brief: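 RARE-luc C3RL4 cells; cpds + 1 uM (final) retinol, 6 hr, 37 C/5% CO2; luciferase reagent, 30 min RT, luminescence readout. Inhibitors of retinol-driven signal scored.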

[3] = qHTS assay to identify small molecule antagonists of the estrogen related receptor (ERR) signaling pathway from Tox21 library - cell viability counter screen (AID 1224834); further: nearly all actives have a fitted effect of over 30% in size; further: potency means the concentration at half of the fitted maximal effect
Method in brief: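 ERR reporter cells, 2,000 per well, rested 6 h, then exposed to compound in DMSO for 17.5 hours at 37 C. Viability read as fluorescence after 30 min with CellTiter-Fluor.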

[4] = target: Luciferin 4-monooxygenase (Photinus pyralis) (UniProt P08659); assay: qHTS assay to identify small molecule inhibitors of firefly luciferase (AID 1224835); further: nearly all actives have a fitted effect of over 25% in size; further: potency means the concentration at half of the fitted maximal effect
Method in brief: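 Inhibition of purified Photinus luciferase is measured by luminescence. Substrate levels (D-luciferin, ATP) sit at their KM values. Each compound is tested in a concentration series.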

[5] = qHTS assay to identify small molecule agonists of the constitutive androstane receptor (CAR) signaling pathway - cell viability counter screen (AID 1224836); further: nearly all actives have a fitted effect of over 45% in size; further: potency means the concentration at half of the fitted maximal effect
Method in brief: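 HepG2 cells stably carrying hCAR and a CYP2B6-2.2kb reporter were plated 4 h, then given compounds at 15 concentrations plus PK11195 (final 0.75 uM). After 23 h at 37 C, viability was read by CellTiter-Fluor fluorescence.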

[6] = qHTS assay to identify small molecule antagonists of the constitutive androstane receptor (CAR) signaling pathway - cell viability counter screen (AID 1224837); further: nearly all actives have a fitted effect of over 45% in size; further: potency means the concentration at half of the fitted maximal effect
Method in brief: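 HepG2 cells stably carrying hCAR and CYP2B6-2.2kb reporter, stimulated with 50 nM CITCO and compounds at 15 concentrations for 23 h at 37 C. Viability measured by CellTiter-Fluor fluorescence.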

[7] = target: Nuclear receptor subfamily 1 group I member 3 (Homo sapiens) (UniProt Q14994); assay: qHTS assay to identify small molecule agonists of the constitutive androstane receptor (CAR) signaling pathway (AID 1224839); further: series mostly up to about 92 µM; nearly all actives have a fitted effect of over 15% in size
Method in brief: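 HepG2 cells stably expressing hCAR and a CYP2B6-2.2kb luciferase reporter were treated with compounds at 15 concentrations plus 0.75 uM PK11195 (final) for 24 h at 37 C; luminescence was read after ONE-Glo addition.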

[8] = qHTS assay to identify small molecule antagonists of the estrogen related receptor signaling pathway with the pleiotropic PPARgamma coactivator (PGC) from Tox21 10K library - cell viability counter screen (AID 1224840; active means well fitted cell-killing curve with a large enough effect in the repeat runs, not every such curve was filed as active; further: nearly all actives have a fitted effect of over 40% in size; further: potency means the concentration at half of the fitted maximal effect)
Method in brief: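 PGC/ERR cells (2,000/well) plated 6 h, then compound-treated for 17.5 h at 37 C. Viability measured by CellTiter-Fluor fluorescence after 30 min at 37 C, multiplexed with the pathway assay.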

[9] = qHTS assay to identify small molecule antagonists of the estrogen related receptor signaling pathway with the pleiotropic PPARgamma coactivator (PGC) from Tox21 10K library (AID 1224841; call rule not given here; further: actives are mostly falling curves and most rising ones were filed inactive; nearly all actives have a fitted effect of over 50% in size; further: potency means the concentration at half of the fitted maximal effect)
Method in brief: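 PGC/ERR cell line, 2,000 cells/well, pre-incubated 6 hours at 37 C, then exposed to compounds for 18 hours at 37 C; luciferase read with One-Glo luminescence after 30 min at room temperature.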

[10] = qHTS assay to identify small molecule agonists of the estrogen related receptor signaling pathway with the pleiotropic PPARgamma coactivator (PGC) from Tox21 10K library (AID 1224842); further: nearly all actives have a fitted effect of over 15% in size
Method in brief: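 Luminescence from One-Glo (30 min, room temperature) measured after PGC/ERR cells had 18 h at 37 C with pinned compound (23 nL in DMSO). Cells had been seeded at 2,000 per well and pre-incubated 6 h.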

[11] = target: Thyrotropin receptor (Homo sapiens) (UniProt P16473); assay: qHTS assay to identify small molecule agonists of the thyroid stimulating hormone receptor (TSHR) signaling pathway (AID 1224843; calls by dose curve; further: nearly all actives have a fitted effect of over 45% in size)
Method in brief: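 Screening of the Tox21 10K collection used HEK293 cells engineered with TSHR at 800 cells per well. After a 30-min room-temperature compound exposure, HTRF cAMP reagents were added and fluorescence recorded 1 h later.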

[12] = qHTS assay to identify small molecule agonists of the hypoxia (HIF-1) signaling pathway - cell viability counter screen (AID 1224844; calls by dose curve; further: nearly all actives have a fitted effect of over 50% in size; further: potency means the concentration at half of the fitted maximal effect)
Method in brief: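 HRE-bla ME-180 cells, 2,000/well in 0.5% dialyzed FBS medium, treated 17 h at 37C with compounds. Viability read in the same wells as the bla reporter, by CellTiter-Glo luminescence after 30 min at room temperature.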

[13] = target: Nuclear receptor subfamily 1 group I member 3 (Homo sapiens) (UniProt Q14994); assay: qHTS assay to identify small molecule antagonists of the constitutive androstane receptor (CAR) signaling pathway (AID 1224838); further: nearly all actives have a fitted effect of over 40% in size; further: potency means the concentration at half of the fitted maximal effect
Method in brief: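 HepG2 cells stably carrying hCAR and a CYP2B6-2.2kb luciferase reporter, seeded 4 hrs before compound (15 concentrations). Stimulated with 50 nM CITCO for 24 hr at 37 C. ONE-Glo luminescence read after 30 min at room temperature.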

Measured: Potency

Sequence of Nuclear receptor subfamily 1 group I member 3 (Homo sapiens) (Q14994 whole entry, looked up): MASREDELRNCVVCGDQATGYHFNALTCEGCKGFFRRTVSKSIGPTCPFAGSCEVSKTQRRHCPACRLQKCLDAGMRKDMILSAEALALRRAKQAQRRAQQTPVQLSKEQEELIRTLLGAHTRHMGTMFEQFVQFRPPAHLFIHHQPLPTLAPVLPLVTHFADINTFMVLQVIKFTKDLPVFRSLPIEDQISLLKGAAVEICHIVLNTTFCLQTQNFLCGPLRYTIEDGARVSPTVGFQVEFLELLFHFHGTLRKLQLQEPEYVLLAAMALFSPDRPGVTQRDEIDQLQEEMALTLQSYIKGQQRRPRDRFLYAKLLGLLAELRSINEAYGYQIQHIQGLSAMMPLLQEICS
Sequence of Luciferin 4-monooxygenase (Photinus pyralis) (P08659 whole entry, looked up): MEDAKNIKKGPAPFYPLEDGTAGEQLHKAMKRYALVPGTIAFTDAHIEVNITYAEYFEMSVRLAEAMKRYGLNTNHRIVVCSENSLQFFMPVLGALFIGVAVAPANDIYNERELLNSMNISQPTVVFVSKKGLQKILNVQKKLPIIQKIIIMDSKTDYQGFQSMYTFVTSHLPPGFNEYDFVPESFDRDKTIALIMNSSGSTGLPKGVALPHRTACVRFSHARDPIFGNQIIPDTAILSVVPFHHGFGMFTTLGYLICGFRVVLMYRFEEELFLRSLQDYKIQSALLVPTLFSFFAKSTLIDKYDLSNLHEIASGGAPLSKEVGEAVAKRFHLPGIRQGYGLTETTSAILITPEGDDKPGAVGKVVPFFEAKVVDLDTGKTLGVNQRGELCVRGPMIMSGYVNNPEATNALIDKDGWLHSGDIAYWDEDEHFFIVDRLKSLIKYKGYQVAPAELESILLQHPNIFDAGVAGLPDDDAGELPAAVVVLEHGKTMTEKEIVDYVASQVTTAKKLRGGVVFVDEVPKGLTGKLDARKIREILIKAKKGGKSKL
Sequence of Thyrotropin receptor (Homo sapiens) (P16473 whole entry, looked up): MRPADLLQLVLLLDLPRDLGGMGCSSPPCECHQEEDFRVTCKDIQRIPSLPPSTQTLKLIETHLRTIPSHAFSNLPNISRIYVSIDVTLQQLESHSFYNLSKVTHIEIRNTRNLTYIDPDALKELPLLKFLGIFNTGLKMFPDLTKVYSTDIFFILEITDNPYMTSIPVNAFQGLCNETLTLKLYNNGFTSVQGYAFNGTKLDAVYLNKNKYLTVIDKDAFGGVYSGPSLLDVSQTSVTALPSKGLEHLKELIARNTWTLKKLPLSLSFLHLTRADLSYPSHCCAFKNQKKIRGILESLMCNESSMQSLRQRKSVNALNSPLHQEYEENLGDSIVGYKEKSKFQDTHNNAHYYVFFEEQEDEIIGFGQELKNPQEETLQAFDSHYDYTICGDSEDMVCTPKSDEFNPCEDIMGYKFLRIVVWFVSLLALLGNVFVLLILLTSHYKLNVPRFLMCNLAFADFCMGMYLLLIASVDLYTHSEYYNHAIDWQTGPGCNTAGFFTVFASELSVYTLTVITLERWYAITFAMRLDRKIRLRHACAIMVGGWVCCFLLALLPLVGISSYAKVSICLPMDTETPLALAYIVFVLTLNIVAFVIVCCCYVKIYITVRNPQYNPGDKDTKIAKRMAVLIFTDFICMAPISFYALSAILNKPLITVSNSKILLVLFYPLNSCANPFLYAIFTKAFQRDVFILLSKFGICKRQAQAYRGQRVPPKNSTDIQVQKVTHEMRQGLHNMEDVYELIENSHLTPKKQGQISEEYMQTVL

CCOC(/C=C(\C)CCC=C(C)C)OCC
inactive: [1] | [2] | [3] | [4] | [5] | [6] | [7] | [8] | [9] | [10] | [11] | [12]

CO[Si](CCC1CCC2OC2C1)(OC)OC (stereo not given)
inactive: [1] | [2] | [3] | [4] | [5] | [6] | [13] | [8] | [9] | [10] | [11] | [12]

Cc1cccc(C)n1
inactive: [1] | [2] | [3] | [4] | [5] | [6] | [7] | [8] | [11] | [12]

CCCCCCCCC(C)=O
inactive: [1] | [2] | [3] | [4] | [5] | [6] | [13] | [7] | [8] | [11] | [12]

CC1CCCCC1
inactive: [1] | [2] | [3] | [4] | [5] | [6] | [13] | [7] | [8] | [11] | [12]

OCCN1CN(CCO)CN(CCO)C1
inactive: [1] | [2] | [3] | [4] | [5] | [6] | [7] | [8] | [11]

O=C[C@H](O)[C@H](O)[C@H](O)CO
inactive: [1] | [2] | [3] | [4] | [5] | [6] | [13] | [7] | [8] | [11] | [12]

N#CSCSc1nc2ccccc2s1
inactive: [7]
active: [1] 61.1 µM | [2] 17.2 µM | [3] 61.1 µM | [4] 35.6 µM | [5] 61.1 µM | [6] 27.3 µM | [13] 30.6 µM | [8] 61.1 µM | [12] 6.92 µM

CCCCCCS
inactive: [1] | [2] | [3] | [4] | [5] | [6] | [13] | [8] | [11] | [12]

CCC1CCCCC1
inactive: [1] | [2] | [3] | [4] | [5] | [6] | [7] | [8] | [10] | [11] | [12]

CNC(=S)NN
active: [2] 43.3 µM | [3] 15.4 µM | [5] 43.3 µM | [6] 17.2 µM | [8] 13.7 µM | [9] 9.69 µM
inactive: [1] | [4] | [10] | [11]

Oc1cc2ccccc2cc1O
inactive: [1] | [2] | [3] | [4] | [5] | [6] | [7] | [8] | [11] | [12]

O=CC1CC1
inactive: [1] | [2] | [3] | [4] | [5] | [6] | [13] | [7] | [8] | [11] | [12]

CCc1cccc(CC)c1N(COC)C(=O)CS(=O)(=O)O
inactive: [1] | [2] | [3] | [4] | [5] | [6] | [13] | [8] | [9] | [11] | [12]

CCN=C1C=CC(=C(c2ccc(N(CC)CC)cc2)c2ccc(N(CC)CC)cc2)c2ccccc21
inactive: [7]
active: [1] 24.2 µM | [2] 4.83 µM | [3] 8.58 µM | [4] 28.1 µM | [5] 6.08 µM | [6] 6.08 µM | [13] 6.08 µM | [8] 9.63 µM | [12] 21.7 µM

CN1CN(C)CN(C)C1
inactive: [1] | [2] | [3] | [4] | [5] | [6] | [8] | [9] | [10] | [11] | [12]

OCCCS
inactive: [1] | [2] | [3] | [4] | [5] | [6] | [13] | [8] | [11] | [12]

CCCCN(C)C
inactive: [1] | [2] | [3] | [4] | [5] | [6] | [7] | [8] | [11] | [12]

c1ccc2c(c1)CCC2
inactive: [1] | [2] | [3] | [4] | [5] | [6] | [7] | [8] | [11] | [12]

C/C=C/C(=O)C1=C(C)CCCC1(C)C
inactive: [1] | [2] | [3] | [4] | [5] | [6] | [7] | [8] | [11]

COc1cccc(O)c1
inactive: [1] | [2] | [3] | [4] | [5] | [6] | [7] | [8] | [12]

CC(C)=CCCC(C)CCOC(=O)C(C)C (stereo not given)
inactive: [1] | [2] | [3] | [4] | [5] | [6] | [13] | [7] | [8] | [11] | [12]

CC1(C)COCN1
inactive: [1] | [2] | [3] | [4] | [5] | [6] | [7] | [8] | [9] | [11] | [12]
